The list is not random: actives were taken first. Their share in the collection is about 11%.
PI5P4Ka inh: qHTS for Inhibitors of phosphatidylinositol 5-phosphate 4-kinase (PI5P4K). Phosphatidylinositol 5-phosphate 4-kinase type-2 alpha (Homo sapiens), P48426. PI5P4Kalpha enzyme, ADP-Glo luminescence, 60 min; hits give low values. max response, %. 1.2% of 330,000 active. AID 652105, 2013; active = max response of -50% or lower; inconclusive = between -30% and -50%; inactive = -30% or higher; note: value at the top dose of about 77 µM
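PI5P4Kalpha ADP-Glo assay; 5 microM ATP final; 60 min RT reaction; HEPES pH 7.4/EGTA/CHAPS, 5% DMSO; controls lacking substrate or enzyme; luminescent end-point.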
G9a block: qHTS Assay for Inhibitors of Histone Lysine Methyltransferase G9a; Histone-lysine N-methyltransferase EHMT2 (Homo sapiens), Q96KQ7; G9a H3K9 monomethylation, AlphaScreen, 2 h; Potency, µM (doses to about 102 µM), actives largely listed as inhibitors; 8.8% of 350,000 active; note: nearly all actives have a fitted effect of over 75% in size
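Enzyme 20 nM + cpd, 15 min RT; add b-H3K9 pep 500 nM / SAM 20 uM; 2 h RT; anti-H3K9me1 Ab 0.5 ug/mL + SA donor / anti-rabbit acceptor beads 20 ug/mL each, 10 min; AlphaScreen read.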
HP1b chromo inh: HTS for Inhibitors of HP1-beta Chromodomain Interactions with Methylated Histone Tails; Chromobox protein homolog 1 (Homo sapiens), P83916; AlphaScreen HP1-beta / biotin-H3K9me3 peptide binding; Potency, µM (doses to about 114 µM), hits mostly inhibitors; 0.56% of 390,000 active; AID 540317, 2011; note: nearly all actives have a fitted effect of over 70% in size
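Compound inhibition of the preformed complex between 50 nM HP1-beta and 50 nM biotinylated H3K9me3 peptide was read by AlphaScreen. Buffer was PBS pH 7.4 with 0.01% Tween-20. Incubations ran 30 min at room temperature, with 10 ug/mL donor/acceptor beads.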
BAZ2B inh: qHTS Assay for Inhibitors of BAZ2B; Bromodomain adjacent to zinc finger domain protein 2B (Homo sapiens), Q9UIF8; AlphaScreen BAZ2B-H3K14Ac peptide displacement; Potency, µM (top dose mostly 114 µM), actives largely listed as inhibitors; 4.4% of 360,000 active; AID 504333, 2011; note: nearly all actives have a fitted effect of over 60% in size
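Inhibition is scored as reduced AlphaScreen emission. The BAZ2B/b-H3(5-23)K14Ac complex (50 nM each) in PBS pH 7.4, 0.01% Tween-20 meets compound (up to 110 uM) for 30 min at RT before bead addition.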
JMJD2A Tudor: qHTS Assay for Inhibitors of JMJD2A-Tudor Domain; Lysine-specific demethylase 4A (Homo sapiens), O75164; AlphaScreen JMJD2A-Tudor / H3K4me3 peptide binding; Potency, µM (titrated, usually from 114 µM), most hits filed as inhibitors; 4.4% of 390,000 active; note: nearly all actives have a fitted effect of over 50% in size
L3MBTL1 block: qHTS Assay for the Inhibitors of L3MBTL1; Potency, µM (top dose mostly 57.1 µM), most hits filed as inhibitors; 0.66% of 230,000 active; Lethal(3)malignant brain tumor-like protein 1 (Homo sapiens), Q9Y468; AlphaScreen L3MBTL1–H3K9me1 peptide binding; note: nearly all actives have a fitted effect of over 60% in size
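L3MBTL1 (50 nM) pre-complexed 30 min with biotinylated H3(1-15)K9me1 peptide (75 nM), then compounds added for 30 min at room temperature; AlphaScreen streptavidin donor/nickel chelate acceptor beads (10 ug/mL final) read after 30 min dark incubation.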
A number is an active result; [ ] = another dose, or the depositor's remark. Unless noted, calls come from the whole dose curve; as a rule, active = well fitted inhibition curve with a large enough effect; inconclusive = small, poorly fitted or top-dose-only effect; inactive = no such curve, though single readings can be large or run the other way.

Screening Nc1c(-c2nc(-c3ccccc3)no2)nnn1CC(=O)Nc1cccc(F)c1 returned G9a block inconclusive, HP1b chromo inh inactive, BAZ2B inh inactive and JMJD2A Tudor inconclusive.
Cc1nc2c(cnn2-c2ccccc2Cl)c(=O)n1-c1ccc(N2CCC(C)CC2)cc1 was read as G9a block 50µM, HP1b chromo inh inactive, BAZ2B inh inconclusive and JMJD2A Tudor inconclusive.
For O=C(/C=C/c1ccc(O)c(O)c1)OCCc1ccccc1 the results were PI5P4Ka inh inactive, G9a block 3.55µM, HP1b chromo inh inactive and JMJD2A Tudor 89.1µM.
Screening CC(=O)Nc1ccc(S(=O)(=O)NCCC(=O)OCC(=O)N2CCN(C(=O)c3ccco3)CC2)cc1 returned PI5P4Ka inh inactive, HP1b chromo inh inactive, BAZ2B inh 50.1µM and JMJD2A Tudor inactive.
COCC(=O)Nc1ccc(S(=O)(=O)Nc2ncccn2)cc1 was read as G9a block inactive and BAZ2B inh inactive.
Screening CCOc1ccccc1NC(=O)CCCc1nc(-c2ccccc2Cl)no1 returned G9a block inactive, HP1b chromo inh inactive, BAZ2B inh inactive and JMJD2A Tudor inactive.
For Cc1c(N=C2C=C(Br)C(=O)C(Br)=C2)c(=O)n(-c2ccccc2)n1C the results were PI5P4Ka inh -78, G9a block 7.1µM, HP1b chromo inh 28µM, BAZ2B inh 20µM and JMJD2A Tudor 56µM.
Screening Cc1c(NC(=O)CN(c2ccc(F)cc2)S(=O)(=O)c2ccccc2)c(=O)n(-c2ccccc2)n1C returned PI5P4Ka inh inactive, G9a block 45µM, HP1b chromo inh inactive, BAZ2B inh inconclusive and JMJD2A Tudor inactive.
`Cc1ccc(-n2c(SCC(=O)Nc3ccc(N4CCOCC4)cc3)nc3ccccc3c2=O)cc1` gave PI5P4Ka inh inactive, G9a block inactive, HP1b chromo inh inactive, BAZ2B inh inactive, JMJD2A Tudor inactive and L3MBTL1 block inactive.
For O=C(OCC#CCSc1nnc(-c2cccc3ccccc23)o1)c1sccc1Cl the results were JMJD2A Tudor inactive.
`COc1ccc(N2CCN(c3oc(-c4ccc(OC)c(OC)c4)nc3C#N)CC2)cc1` gave PI5P4Ka inh inactive, G9a block inactive[2.33 µM], HP1b chromo inh inactive, BAZ2B inh inconclusive and JMJD2A Tudor inactive.
Screening C=CCNC(=S)NNc1nc2c(c(=O)[nH]1)C1(CCCC1)Cc1ccccc1-2 returned PI5P4Ka inh inactive, G9a block inconclusive, HP1b chromo inh inactive, BAZ2B inh inconclusive, JMJD2A Tudor inconclusive and L3MBTL1 block inactive.
Screening C=CC[n+]1c(-c2ccc(Cl)cc2Cl)csc1Nc1ccc(NC(C)=O)cc1 returned PI5P4Ka inh inactive, G9a block 40µM, HP1b chromo inh inconclusive, BAZ2B inh 28µM, JMJD2A Tudor 28µM and L3MBTL1 block inactive.
CCN(CC(=O)Nc1ccccc1OC)C(=O)c1cc(-c2ccccc2)nn1-c1ccccc1 was read as PI5P4Ka inh inactive, G9a block inconclusive, HP1b chromo inh inactive, BAZ2B inh inactive, JMJD2A Tudor inconclusive and L3MBTL1 block inactive.
COc1cccc(CNC(=O)CCn2c(=O)c3cccn3c3cccnc32)c1OC was read as G9a block inactive, HP1b chromo inh inactive, BAZ2B inh inactive and JMJD2A Tudor inactive.
Screening O=C(CSc1n[nH]c(-c2ccccc2)n1)NC(=O)NCc1ccco1 returned PI5P4Ka inh -55, G9a block 50µM, HP1b chromo inh inactive, BAZ2B inh inconclusive, JMJD2A Tudor inactive and L3MBTL1 block inconclusive.

Screening results from PubChem BioAssay.
